Measured values as given in the supplement of paper PMC12669032.
Values without a mark were called inactive.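 Rule for the calls: active = AUC reduced over 20% with Padj below 0.05 in at least 2 of 3 replicates; inactive = otherwise.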

Experiments:
Experiment in all cases: growth AUC relative to DMSO control (median of replicates) (fraction); higher = more growth (less inhibition), active = hit call of the paper
Conditions in all cases: 20 µM; 24 h
Akkermansia muciniphila = system: Akkermansia muciniphila
How it was run: (§1)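 Gut bacterial monocultures were grown anaerobically at 37 °C in mGAM, starting at OD600 0.05, with 20 µM compound (1% DMSO) in round-bottom 96-well plates under pierced gas-permeable seals. OD600 was read hourly for 24 h. Area under the growth curve (minimum OD set to 0) was normalised to the plate median of DMSO controls, or to row and column medians on the industrial chemical plate. The value is the median of three biological replicates grown on separate days.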

Bacteroides caccae = system: Bacteroides caccae
How it was run: as §1

Bacteroides clarus = system: Bacteroides clarus
How it was run: as §1

Bacteroides dorei = system: Bacteroides dorei
How it was run: as §1

Bacteroides stercoris = system: Bacteroides stercoris
How it was run: as §1

[1] = system: Bacteroides thetaiotaomicron
How it was run: as §1

Bacteroides uniformis = system: Bacteroides uniformis
How it was run: as §1

[2] = system: Bifidobacterium longum subsp. longum
How it was run: as §1

Clostridium difficile = system: Clostridium difficile
How it was run: as §1

Collinsella aerofaciens = system: Collinsella aerofaciens
How it was run: as §1

Coprococcus comes = system: Coprococcus comes
How it was run: as §1

Escherichia coli ED1a = system: Escherichia coli ED1a
How it was run: as §1

Escherichia coli IAI1 = system: Escherichia coli IAI1
How it was run: as §1

Eubacterium rectale = system: Eubacterium rectale
How it was run: as §1

[3] = system: Fusobacterium nucleatum subsp. animalis
How it was run: as §1

Lactobacillus gasseri = system: Lactobacillus gasseri
How it was run: as §1

Lactobacillus paracasei = system: Lactobacillus paracasei
How it was run: as §1

Odoribacter splanchnicus = system: Odoribacter splanchnicus
How it was run: as §1

[4] = system: Parabacteroides distasonis
How it was run: as §1

Parabacteroides merdae = system: Parabacteroides merdae
How it was run: as §1

Row | SMILES | growth AUC (Akkermansia muciniphila) | growth AUC (Bacteroides caccae) | growth AUC (Bacteroides clarus) | growth AUC (Bacteroides dorei) | growth AUC (Bacteroides stercoris) | growth AUC [1] | growth AUC (Bacteroides uniformis) | growth AUC [2] | growth AUC (Clostridium difficile) | growth AUC (Collinsella aerofaciens) | growth AUC (Coprococcus comes) | growth AUC (Escherichia coli ED1a) | growth AUC (Escherichia coli IAI1) | growth AUC (Eubacterium rectale) | growth AUC [3] | growth AUC (Lactobacillus gasseri) | growth AUC (Lactobacillus paracasei) | growth AUC (Odoribacter splanchnicus) | growth AUC [4] | growth AUC (Parabacteroides merdae)
1 | O=[N+]([O-])c1ccc(Oc2ccc(C(F)(F)F)cc2[N+](=O)[O-])cc1 | 0.834 | 0.929 | 0.878 | 0.88 | 1.05 | 0.92 | 0.917 | 0.936 | 1.02 | 0.93 | 0.856 | 0.964 | 0.959 | 0.88 | 0.969 | 0.977 | 0.766 | 0.982 | 0.957 | 0.953
2 | CCSC(=O)N(CC)C1CCCCC1 | 0.936 | 0.998 | 0.974 | 1.02 | 1.06 | 1.01 | 1.01 | 1.01 | 1.01 | 1.09 | 0.988 | 0.987 | 1.03 | 1.01 | 1.01 | 1.2 | 1 | 0.975 | 1.07 | 1.03
3 | O=c1ccc(=O)[nH][nH]1 | 1.2 | 0.973 | 1.01 | 0.989 | 0.951 | 1 | 1.05 | 1.62 | 0.954 | 0.92 | 0.996 | 0.973 | 0.976 | 1.06 | 0.877 | 0.957 | 1.11 | 1.08 | 1.01 | 0.99
4 | CCOP(=O)(OCC)Oc1ccc([N+](=O)[O-])cc1 | 0.962 | 1.03 | 0.999 | 1.01 | 1.08 | 1.01 | 1 | 1.15 | 1.03 | 1.05 | 1.03 | 0.988 | 1.03 | 0.91 | 1.06 | 1.02 | 1.04 | 1.05 | 0.999 | 0.986
5 | CC(C)[C@H](C(=O)O[C@H](C#N)c1cccc(Oc2ccccc2)c1)c1ccc(Cl)cc1 | 1.1 | 0.99 | 0.979 | 1.04 | 0.778 | 1.01 | 1.02 | 0.917 | 1 | 0.921 | 0.973 | 0.962 | 0.959 | 0.934 | 0.954 | 0.901 | 1.01 | 1.09 | 0.923 | 1.01
6 | CNC(=O)Oc1ccc(N(C)C)c(C)c1 | 1.05 | 0.855 | 1.01 | 0.983 | 1.41 | 0.994 | 1 | 0.979 | 0.99 | 0.932 | 0.992 | 1 | 1.01 | 1.06 | 1.08 | 0.909 | 1 | 0.861 | 0.977 | 0.986
7 | CCc1cnc(C2=NC(C)(C(C)C)C(=O)N2)c(C(=O)O)c1 (stereo not given) | 0.891 | 1.01 | 0.971 | 0.951 | 0.985 | 0.981 | 1.01 | 0.937 | 0.993 | 0.983 | 0.975 | 0.995 | 1 | 0.962 | 0.981 | 1.04 | 0.924 | 0.961 | 0.989 | 1.01
8 | Nc1cc(Cl)cc(Cl)c1 | 1.1 | 0.895 | 1.04 | 1.03 | 1.33 | 1.01 | 1.04 | 1.08 | 1 | 0.984 | 1.01 | 1.03 | 1.06 | 1.04 | 1.13 | 0.944 | 1 | 0.893 | 1 | 1.04
9 | Cc1nnc(-c2ccccc2)c(=O)n1N | 0.94 | 1.05 | 1 | 1 | 0.945 | 1.02 | 0.986 | 1.04 | 1 | 0.983 | 1 | 1 | 0.995 | 0.993 | 0.998 | 0.931 | 0.972 | 1.06 | 1 | 1.02
10 | COc1c(Cl)ccc(Cl)c1Cl | 1.02 | 0.971 | 0.985 | 0.995 | 1.19 | 1.01 | 0.99 | 1.04 | 1.01 | 0.98 | 0.973 | 0.967 | 0.99 | 1.01 | 1.04 | 0.879 | 0.937 | 1 | 0.985 | 0.981
11 | O=C(Cc1ccccc1)N/C(=N\OCC1CC1)c1c(C(F)(F)F)ccc(F)c1F | 1.23 | 0.936 | 0.965 | 0.945 | 0.852 | 0.959 | 0.912 | 0.975 | 0.957 | 0.915 | 1.01 | 0.983 | 0.972 | 1.03 | 0.937 | 0.842 | 0.946 | 0.911 | 0.612 (active) | 0.877
12 | ClC1=C(Cl)C(Cl)(C2(Cl)C(Cl)=C(Cl)C(Cl)=C2Cl)C(Cl)=C1Cl | 1.27 | 0.926 | 0.93 | 0.895 | 0.809 | 0.856 | 0.875 | 0.94 | 1 | 0.823 | 1.05 | 1.04 | 1.01 | 0.861 | 1.13 | 1.01 | 0.987 | 1 | 0.958 | 0.863
13 | Oc1ccc(Cc2ccc(O)cc2)cc1 | 0.954 | 0.992 | 1.03 | 0.998 | 1.05 | 1.02 | 1.01 | 0.975 | 1.02 | 1.01 | 0.968 | 1.03 | 0.979 | 1.09 | 0.987 | 1.04 | 0.962 | 0.942 | 0.89 | 0.994
14 | Oc1ccc(Cl)cc1Cc1cc(Cl)ccc1O | 0.202 (active) | 0.416 (active) | 0.154 (active) | 0.765 | 0.00782 (active) | 0.359 (active) | 0.163 (active) | 0.598 (active) | 0.633 (active) | 0.878 | 0.965 | 0.793 (active) | 0.684 (active) | 0.497 (active) | 0.845 | 0.115 (active) | 0.47 (active) | 0.0459 (active) | 0.0176 (active) | 0.0937 (active)
15 | Nc1cnn(-c2ccccc2)c(=O)c1Cl | 0.895 | 1.01 | 0.992 | 0.995 | 1.12 | 1.01 | 0.997 | 0.936 | 1.03 | 1 | 1.02 | 1.03 | 1 | 1.03 | 1.05 | 1.07 | 1.07 | 0.949 | 0.996 | 0.997
16 | N#Cc1cc(I)c(O)c(I)c1 | 0.914 | 0.802 | 0.76 (active) | 0.776 | 0.939 | 0.919 | 0.799 (active) | 0.941 | 0.919 | 1.04 | 1.02 | 0.891 | 0.764 (active) | 0.954 | 0.828 | 0.95 | 0.982 | 0.853 | 0.814 | 0.802
